# This is part of a sample that, as a whole, favours compounds with a hit. Of some 83,000 tested, about 20% had one in any assay.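 Compound tested at a single concentration for 48 hours in 96-well plates; a percent growth value below 10 was scored as active.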 Values without a mark were called inactive. Activity calls are given as the source filed them.
# Tested on: COLO 205 colon
# Test: NCI-60 one-dose screen, 48 h (100 = growth as untreated, 0 = no growth, -100 = all killed)
# Details: 10 µM unless noted
row,SMILES,growth
1,Cc1cc(N2CCN(c3ccnc4cc(Cl)ccc34)CC2)nc(N2CCOCC2)n1,73%
2,N#Cc1c(N)n(CCNC(=O)c2ccccc2)c2nc3ccccc3nc12,115%
3,COc1ccc(CN2c3ccccc3Sc3ccccc32)c(C(F)(F)F)c1,-29.1% (active)
4,CCc1c(Nc2ccccc2C)nc(N)[nH]c1=O,109%
5,CC(=O)c1cc2c(N)c(C(=O)Nc3ccccc3)sc2nc1C,4.95% (active)
6,CCCCC/C(C=C(C#N)C#N)=C/c1ccccc1,86.5%
7,OCCNc1nccc(N2CCN(c3ccnc4cc(Cl)ccc34)CC2)n1,65.6%
8,Cc1cc(N2CCSCC2)nc(NC2CCCC(Nc3ccnc4cc(Cl)ccc34)C2)n1 (configuration not stated),-74.8% (active)
9,COc1ccc(Nc2c3c4c(cccc4[nH]c2=O)C(=O)c2ccccc2-3)cc1,-64.5% (active)
10,O=C1/C(=C/c2ccccc2O)N=C2SCCCN12,99.9%
11,COc1cc2c(cc1O)CC[C@@H]1[C@@H]2CC[C@]2(C)[C@@H](OCCCN(C)C)CC[C@@H]12,-71% (active)
12,O=C(Cn1cccc(Nc2ccccc2)c1=O)Nc1ccccc1,107%
13,Cc1cc(N2CCN(c3ccnc4cc(Cl)ccc34)CC2)nc(NC2CCCCC2)n1,-48.4% (active)
14,CSc1ccc(SC2c3ccc(C)cc3Oc3nc(N)c(C#N)c(N)c32)cc1 (configuration not stated),-76.7% (active)
15,O=c1ccccc(-c2ccc(-c3ccco3)cc2)c1O,26.3%
16,O=C(COc1ccc(/C=C2\CSc3ccccc3C2=O)cc1)Nc1nccs1,117%
17,CN(C)CCCNc1c2ccccc2nc2ccccc12,100%
18,O=C(Cc1ccc(/C=C/C(=O)c2ncc[nH]2)cc1)Nc1ccccc1,45.5%
19,CC/C=C\C/C=C\C[C@H]1C/C=C2/C(=O)C=C[C@@H]2C/C=C\CCC(=O)O1,-29.9% (active)
20,COc1cccc(-c2nc(SCC(=O)Nc3ccc(C(=O)/C=C/c4ccc(OC)c(OC)c4)cc3)[nH]c(=O)c2C#N)c1,103%
21,Cc1cc(N2CCN(C)CC2)nc(NC2CCCC(Nc3ccnc4cc(Cl)ccc34)C2)n1 (configuration not stated),-76.1% (active)
22,Clc1ccc2nc3nc4ccc[nH]c4cc3c2c1,98.9%
23,COc1ccc2c(c1)C(=O)/C(=C/c1ccccn1)CC2,87.7%
24,COc1ccc(C2Nc3c(c(C(C)(C)C)nn3-c3ccccc3)C(=O)CS2)cc1 (configuration not stated),103%

# Tested on: DU-145 prostate
# Test: as above
# Details: 10 µM unless noted
row,SMILES,growth
1,O=C(COc1cccc(/C=C2\COc3ccc(Cl)cc3C2=O)c1)c1ccc(Cl)cc1,124%
2,Cc1cc(Nc2ccc(C)c(Cl)c2)n2nc(C(F)(F)F)nc2n1,42.5%
3,CN(C)c1ccc(NC(=O)c2ccc(/C=C/C(=O)c3ncc[nH]3)cc2)cc1,20.2%
4,O=[N+]([O-])c1ccccc1/C=N\NC(=S)N/N=C/c1ccccc1[N+](=O)[O-],62.1%
5,O=C(Oc1cccnc1)c1ccsc1Nc1ccnc(C(F)(F)F)c1,108%
6,OC(c1cc2cc(Cl)c(Cl)cc2c2cc(C(F)(F)F)ccc12)C1CCCCN1 (configuration not stated),-86.2% (active)
7,COc1ccc(-c2cc(-c3ccc(Nc4ccnc5cc(Cl)ccc45)cc3)nc(N3CCOCC3)n2)cc1,21.7%
8,C=C1C(=O)O[C@H]2[C@H]1CC/C(COC(=O)NCCc1ccc(OC)c(OC)c1)=C\CC[C@@]1(C)O[C@@H]21,39.5%
9,O=[N+]([O-])c1ccc2c(c1)Cc1cc(F)ccc1-2,114%
10,CN1CCN(c2nc(NCCCNc3ccnc4cc(Cl)ccc34)c3ccccc3n2)CC1,59.8%
11,Clc1ccc2c(NCCCCNc3nc(N4CCCCC4)nc4ccccc34)ccnc2c1,27.6%
12,NC(=NC1C2CC3CC(C2)CC1C3)Nc1ccc(I)cc1 (configuration not stated),20.4%
13,CCOc1nc(-c2ccccc2)cc2c(O)c(C(=O)O)[nH]c(=O)c12,101%
14,COc1ccc(Nc2cc(C)nc(N3CCN(c4ccnc5cc(Cl)ccc45)CC3)n2)cc1,58%
15,Cc1cc(N2CCN(c3ccnc4cc(Cl)ccc34)CC2)nc(N2CCOCC2)n1,88.1%
16,N#Cc1c(N)n(CCNC(=O)c2ccccc2)c2nc3ccccc3nc12,134%
17,COc1ccc(CN2c3ccccc3Sc3ccccc32)c(C(F)(F)F)c1,21%
18,CCc1c(Nc2ccccc2C)nc(N)[nH]c1=O,111%
19,CC(=O)c1cc2c(N)c(C(=O)Nc3ccccc3)sc2nc1C,75.5%

row,SMILES,growth
1,CCCCC/C(C=C(C#N)C#N)=C/c1ccccc1,71.3%
2,OCCNc1nccc(N2CCN(c3ccnc4cc(Cl)ccc34)CC2)n1,98.8%
3,Cc1cc(N2CCSCC2)nc(NC2CCCC(Nc3ccnc4cc(Cl)ccc34)C2)n1 (configuration not stated),19.7%
4,COc1ccc(Nc2c3c4c(cccc4[nH]c2=O)C(=O)c2ccccc2-3)cc1,-20.9% (active)
5,O=C1/C(=C/c2ccccc2O)N=C2SCCCN12,103%
6,COc1cc2c(cc1O)CC[C@@H]1[C@@H]2CC[C@]2(C)[C@@H](OCCCN(C)C)CC[C@@H]12,-10.3% (active)
7,O=C(Cn1cccc(Nc2ccccc2)c1=O)Nc1ccccc1,111%
8,Cc1cc(N2CCN(c3ccnc4cc(Cl)ccc34)CC2)nc(NC2CCCCC2)n1,51.5%
9,CSc1ccc(SC2c3ccc(C)cc3Oc3nc(N)c(C#N)c(N)c32)cc1 (configuration not stated),-88.7% (active)
10,O=c1ccccc(-c2ccc(-c3ccco3)cc2)c1O,19.7%
11,O=C(COc1ccc(/C=C2\CSc3ccccc3C2=O)cc1)Nc1nccs1,130%
12,CN(C)CCCNc1c2ccccc2nc2ccccc12,101%
13,O=C(Cc1ccc(/C=C/C(=O)c2ncc[nH]2)cc1)Nc1ccccc1,17.8%
14,CC/C=C\C/C=C\C[C@H]1C/C=C2/C(=O)C=C[C@@H]2C/C=C\CCC(=O)O1,23.2%
15,COc1cccc(-c2nc(SCC(=O)Nc3ccc(C(=O)/C=C/c4ccc(OC)c(OC)c4)cc3)[nH]c(=O)c2C#N)c1,89.4%
16,Cc1cc(N2CCN(C)CC2)nc(NC2CCCC(Nc3ccnc4cc(Cl)ccc34)C2)n1 (configuration not stated),16.9%
17,Clc1ccc2nc3nc4ccc[nH]c4cc3c2c1,100%
18,COc1ccc2c(c1)C(=O)/C(=C/c1ccccn1)CC2,26.1%
19,COc1ccc(C2Nc3c(c(C(C)(C)C)nn3-c3ccccc3)C(=O)CS2)cc1 (configuration not stated),101%
